In the supplement of paper PMC9262897, “Low-cost anti-mycobacterial drug discovery using engineered E. coli” (Nature Communications, 2022) one finds growth data, which are given here for 29 compounds.

Structures can show the parent of a compound that is named as a salt. ± gives the standard deviation of the averaged measurements.

For this test, the system named is E. coli TESEC Mtb Alr. Put plainly: growth (OD600 after 10 h); higher = more growth (less inhibition). The note with it: arabinose 10000000 nM; compound 0.1 mM; raw OD600 reference: median of DMSO wells […], cell-free background 0.052. As to the method:
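TESEC Mtb Alr E. coli (ΔaraC ΔtolC ΔentC Δalr ΔdadX, arabinose-inducible Mtb Alr) or the Alr+ wild-type control strain, grown in defined M9-fructose medium without D-alanine in 96-well plates with Prestwick library compounds at 0.1 mM and 1% DMSO. Low Alr induction is 0.1 µM arabinose and high induction is 10 mM arabinose.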
`O=C(N/N=C/c1ccc([N+](=O)[O-])o1)c1ccc(O)cc1` [Nifuroxazide] returned a growth of 0.0578 ± 0.0014. For `COCCOC(=O)C1=C(C)NC(C)=C(C(=O)OC/C=C/c2ccccc2)C1c1cccc([N+](=O)[O-])c1` (centres undefined) [Cilnidipine], the growth worked out at 0.253 ± 0.026. Take `CCN(CC)CCOC(=O)c1ccc(N)cc1` [Procaine hydrochloride]: the growth was found to be 0.259 ± 0.17. With `COc1cccc(N(C)C(=S)Oc2ccc3c(c2)CCCC3)n1` [Liranaftate] the figure was 0.127 ± 0.0031; with `CC(C)(Sc1cc(C(C)(C)C)c(O)c(C(C)(C)C)c1)Sc1cc(C(C)(C)C)c(O)c(C(C)(C)C)c1` [Probucol], 0.366 ± 0.015. `C[C@@H]1[C@H](O)[C@@H](C)/C=C/C=C/C=C/C=C/C=C/C=C/C=C/[C@H](O[C@@H]2O[C@H](C)[C@@H](O)[C@H](N)[C@@H]2O)C[C@@H]2O[C@](O)(C[C@@H](O)C[C@@H](O)[C@H](O)CC[C@@H](O)C[C@@H](O)CC(=O)O[C@H]1C)C[C@H](O)[C@H]2C(=O)O` [Amphotericin B] displayed a growth of 0.478 ± 0.027.

With `C[C@@H](O)[C@H]1C(=O)N2C(C(=O)O)=C(S[C@@H]3CN[C@H](C(=O)N(C)C)C3)[C@H](C)[C@H]12` [Meropenem], the growth is 0.0882 ± 0.013. For `CC1CCc2cc(F)cc3c(=O)c(C(=O)O)cn1c23` (centres undefined) [Flumequine] the value was 0.05097 ± 0.00047. Turning to `O=C1CC2(CCCC2)CC(=O)N1CCCCN1CCN(c2ncccn2)CC1` [Buspirone hydrochloride], the growth was determined as 0.346 ± 0.011.

In turn, `CC[C@]12CCCN3CCc4c(n(c5ccccc45)[C@@](O)(C(=O)OC)C1)[C@@H]32` [Vincamine] gave a growth of 0.322 ± 0.011. In turn, `N#CC(c1ccc(Cl)cc1)c1c(Cl)cc(-n2ncc(=O)[nH]c2=O)cc1Cl` (centres undefined) [Diclazuril] displayed a growth of 0.0529 ± 0.00089. With `CCOC(=O)[C@H](CCc1ccccc1)N[C@H]1CCc2ccccc2N(CC(=O)O)C1=O` [Benazepril HCl] the figure was 0.331 ± 0.015; with `C[C@H](CCC(=O)O)[C@H]1CC[C@H]2[C@@H]3[C@H](O)C[C@@H]4C[C@H](O)CC[C@]4(C)[C@H]3CC[C@]12C` [Chenodiol], 0.209 ± 0.02; with `CC(=O)CC(c1ccccc1)c1c(O)c2ccccc2oc1=O` (centres undefined) [Warfarin], 0.342 ± 0.012. With `O=C1CN(/N=C/c2ccc(-c3ccc([N+](=O)[O-])cc3)o2)C(=O)N1` [Dantrolene sodium salt] the figure was 0.187 ± 0.033. Consider `Nc1nc2c(ncn2COC(CO)CO)c(=O)[nH]1` [Ganciclovir], for which the growth was 0.365 ± 0.0063. For `Cc1ccc(C(=O)c2cc(O)c(O)c([N+](=O)[O-])c2)cc1` [Tolcapone] the value was 0.0554 ± 0.00035; for `Fc1ccc([C@@H]2CCNC[C@H]2COc2ccc3c(c2)OCO3)cc1` [Paroxetine Hydrochloride], 0.134 ± 0.073; for `COc1ccc(CN2CCN(C(c3ccc(F)cc3)c3ccc(F)cc3)CC2)c(OC)c1OC` [Lomerizine hydrochloride], 0.0708 ± 0.013. `C[C@@H]1C[C@H]2[C@@H]3CCC4=CC(=O)C=C[C@]4(C)[C@@]3(Cl)[C@@H](O)C[C@]2(C)[C@@]1(OC(=O)c1ccco1)C(=O)CCl` [Mometasone furoate]: the growth was 0.244 ± 0.0054. On to `Cc1cccc(Nc2ccncc2S(=O)(=O)NC(=O)NC(C)C)c1` [Torsemide], for which the growth stood at 0.326 ± 0.025. `COc1nc(C)nc(Cl)c1NC1=NCCN1` [Moxonidine] gave a growth of 0.342 ± 0.02. For `NC(=O)c1cccnc1` [Nicotinamide] the value was 0.453 ± 0.0089; for `NCCCC(O)(P(=O)(O)O)P(=O)(O)O` [Alendronate sodium], 0.204 ± 0.023. The compound `NNC(=O)c1ccncc1` [Isoniazid] displayed a growth of 0.359 ± 0.022. With `CC(C)OC(=O)C(C)(C)Oc1ccc(C(=O)c2ccc(Cl)cc2)cc1` [Fenofibrate] the figure was 0.089 ± 0.01. Consider `CCC[C@@H]1C[C@@H](C(=O)N[C@@H]([C@H]2O[C@H](SC)[C@H](O)[C@@H](O)[C@H]2O)[C@@H](C)O)N(C)C1` [Lincomycin hydrochloride], for which the growth was 0.12 ± 0.019.

`CS(=O)(=O)OCCCCOS(C)(=O)=O` [Busulfan]: the growth stood at 0.362 ± 0.029. With `CC[C@H]1OC(=O)C[C@@H](O)[C@H](C)[C@@H](O[C@@H]2O[C@H](C)[C@@H](O[C@H]3C[C@@](C)(O)[C@@H](O)[C@H](C)O3)[C@H](N(C)C)[C@H]2O)[C@@H](CC=O)C[C@@H](C)C(=O)/C=C/C(C)=C/[C@@H]1CO[C@@H]1O[C@H](C)[C@@H](O)[C@@H](OC)[C@H]1OC` [Tylosin] the figure was 0.0521 ± 0.00046.
